In PubChem BioAssay (NCATS):
Results filed as inconclusive are left out. Unmarked numbers belong to inactive results. Calls of active or inactive are those of the source. Calls follow the shape of the dose curve; as a rule, active = well fitted inhibition curve with a large enough effect; inconclusive = small, poorly fitted or top-dose-only effect; inactive = flat fitted curve, though single readings scatter.
Potency is read from the fitted curve at half-maximal effect.

Test system: not listed separately
Experiment: qHTS profiling for inhibitors of Plasmodium falciparum proliferation (AID 504749); also: nearly all actives have a fitted effect of over 60% in size;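 as to activity, negative = inhibition: 0% = DMSO vehicle and full inhibition = artemisinin control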
Settings: P. falciparum in erythrocytes, SYBR Green DNA, 72 h; at 12.8 µM (top of the series); parasite line A
Procedure, shortened: (§1)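 SYBR Green fluorescence of parasite DNA, read after lysis and overnight dark incubation, measured growth over 72 h in erythrocyte culture at 0.3% parasitemia and 2.5% hematocrit. Data normalised to DMSO and 0.29 uM artemisinin, with plate-drift correction.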
Compound `CN1CCN(CCCN2c3ccccc3Sc3ccc(S(=O)(=O)N(C)C)cc32)CC1` has an activity, negative = inhibition of 5.01%. `CCCCCCCCCCCCCCCC[N+](C)(C)CCN(Cc1ccc(OC)cc1)c1ncccn1` showed an activity, negative = inhibition of -28.5%. For `Cc1cccc(C)c1NC(=O)CN1CCN(CCCC(c2ccc(F)cc2)c2ccc(F)cc2)CC1`, the activity, negative = inhibition was -9.2%.

Same assay, conditions: P. falciparum in erythrocytes, SYBR Green DNA, 72 h; at 12.8 µM (top of the series); parasite line B
In the case of `CCOc1ccc(Cc2nccc3cc(OCC)c(OCC)cc23)cc1OCC`, the activity, negative = inhibition is reported as -21.6%. `CN1CCN(CCCN2c3ccccc3Sc3ccc(S(=O)(=O)N(C)C)cc32)CC1` gave an activity, negative = inhibition of -5.83%. For `Cc1cccc(C)c1NC(=O)CN1CCN(CCCC(c2ccc(F)cc2)c2ccc(F)cc2)CC1`, the activity, negative = inhibition was -3.17%.

Same assay, conditions: P. falciparum in erythrocytes, SYBR Green DNA, 72 h; at 28.7 µM (top of the series); parasite line A
In the case of `O=C1[C@H]2CCCC[C@H]2C(=O)N1CCCCN1CCN(c2nsc3ccccc23)CC1`, the activity, negative = inhibition is reported as -3.99%. `COc1ccc(C2C(=O)c3ccccc3C2=O)cc1` gave an activity, negative = inhibition of 3.83%. `CCCOC(C(=O)OC1CCN(C)CC1)(c1ccccc1)c1ccccc1` gave an activity, negative = inhibition of -18.3%. Work on `CCCCCCCCCCCCCCCCCC(=O)OCC(O)CO` (configuration not stated) yielded an activity, negative = inhibition of 5.19%. For `CC(=O)OCC(=O)[C@@]1(OC(C)=O)[C@@H](C)C[C@H]2[C@@H]3C[C@H](F)C4=CC(=O)C=C[C@]4(C)[C@@]3(F)[C@@H](O)C[C@@]21C`, the activity, negative = inhibition was -18.2%. `CN1CCC[C@@H]1c1cccnc1` showed an activity, negative = inhibition of 3.02%. For `CCCCCCCCCCOCC(O)CN` (configuration not stated), the activity, negative = inhibition was -16.8%. In the case of `CCN(CC)C(=O)/C(C#N)=C/c1cc(O)c(O)c([N+](=O)[O-])c1`, the activity, negative = inhibition is reported as -3.14%. In the case of `CC(C)NC[C@@H](O)COc1cccc2ccccc12`, the activity, negative = inhibition is reported as 4.7%. Work on `Oc1ccc(Cl)c2cccnc12` yielded an activity, negative = inhibition of -27%. In the case of `CC(O)C(=O)O` (configuration not stated), the activity, negative = inhibition is reported as 1.12%. With `CNCCC=C1c2ccccc2CCc2ccccc21` the activity, negative = inhibition was -6.28%.

Same assay, conditions: P. falciparum in erythrocytes, SYBR Green DNA, 72 h; at 28.7 µM (top of the series); parasite line B
`O=C1[C@H]2CCCC[C@H]2C(=O)N1CCCCN1CCN(c2nsc3ccccc23)CC1` showed an activity, negative = inhibition of 7.58%. `CCCCCCCCCCCCCCCCCC(=O)OCC(O)CO` (configuration not stated) showed an activity, negative = inhibition of 11.8%. With `CCN(CC)C(=O)/C(C#N)=C/c1cc(O)c(O)c([N+](=O)[O-])c1` the activity, negative = inhibition was -7.95%. For `CC(C)COC(=O)c1ccc(N)cc1`, the activity, negative = inhibition was -17.5%. `C[C@@H]1C(=O)NC2=Nc3cccc(Cl)c3CN21` showed an activity, negative = inhibition of -2.54%. `Cc1ccc(O)c2ncccc12` gave an activity, negative = inhibition of -28.2%. With `CC(O)C(=O)O` (configuration not stated) the activity, negative = inhibition was 5.39%.

Same assay, conditions: P. falciparum in erythrocytes, SYBR Green DNA, 72 h; parasite line A
With `CC[N+](CC)(CCNC(=O)C(=O)NCC[N+](CC)(CC)Cc1ccccc1Cl)Cc1ccccc1Cl` the Potency was 1.12 µM (active). For `O=C(N/N=C/c1ccccc1O)c1ccncc1`, the Potency was 6.31 µM (active). In the case of `C=C(CC)C(=O)c1ccc(OCC(=O)O)c(Cl)c1Cl`, the Potency is reported as 12.6 µM (active). With `CCCCCCCCCCCCCCNCCO` the Potency was 10 µM (active). With `C[C@@H]1CN(CCCn2c3ccccc3c3ccccc32)C[C@H](C)N1` the Potency was 10 µM (active). In the case of `CCCCC(CC)CN=C(N)NC(N)=NCCCCCCN=C(N)NC(N)=NCC(CC)CCCC` (configuration not stated), the Potency is reported as 1 µM (active). For `CC(C)N=C(N)/N=C(\N)Nc1ccc(Cl)cc1`, the Potency was 1.12 µM (active).

Same assay, conditions: P. falciparum in erythrocytes, SYBR Green DNA, 72 h; parasite line B
In the case of `CC[N+](CC)(CCNC(=O)C(=O)NCC[N+](CC)(CC)Cc1ccccc1Cl)Cc1ccccc1Cl`, the Potency is reported as 0.794 µM (active). With `O=C(N/N=C/c1ccccc1O)c1ccncc1` the Potency was 11.2 µM (active). In the case of `CCCCc1nc(Cl)c(CO)n1Cc1ccc(-c2ccccc2-c2nn[nH]n2)cc1`, the Potency is reported as 12.6 µM (active). In the case of `COc1cccc(CCc2ccccc2OCC(CN(C)C)OC(=O)CCC(=O)O)c1` (configuration not stated), the Potency is reported as 6.31 µM (active). For `c1ccc(-c2ccc(C(c3ccccc3)n3ccnc3)cc2)cc1` (configuration not stated), the Potency was 11.2 µM (active). For `CC(C)N=C(N)/N=C(\N)Nc1ccc(Cl)cc1`, the Potency was 1.58 µM (active). In the case of `CN(C)CC/C=C1\c2ccccc2Sc2ccc(Cl)cc21`, the Potency is reported as 8.91 µM (active).

Test system: 3D7
Experiment: as above
Settings: P. falciparum in erythrocytes, SYBR Green DNA, 72 h; series mostly up to 28.7 µM; activity, negative = inhibition: at the top concentration
Procedure, shortened: as §1
In the case of `COc1ccc(C2C(=O)c3ccccc3C2=O)cc1`, the “activity, negative = inhibition” value is reported as -9.46%. In the case of `CCN(CC)CCNC(=O)COc1ccc(Cl)cc1`, the “activity, negative = inhibition” value is reported as -16.3%. In the case of `CCCCc1nc(Cl)c(CO)n1Cc1ccc(-c2ccccc2-c2nn[nH]n2)cc1`, the Potency is reported as 5.62 µM (active). With `CC(=O)OCC(=O)[C@@]1(OC(C)=O)[C@@H](C)C[C@H]2[C@@H]3C[C@H](F)C4=CC(=O)C=C[C@]4(C)[C@@]3(F)[C@@H](O)C[C@@]21C` the “activity, negative = inhibition” value was -9.27%. With `COc1cccc(CCc2ccccc2OCC(CN(C)C)OC(=O)CCC(=O)O)c1` (configuration not stated) the Potency was 10 µM (active). In the case of `CN1CCC[C@@H]1c1cccnc1`, the “activity, negative = inhibition” value is reported as 1.08%. For `CCCCCCCCCCOCC(O)CN` (configuration not stated), the “activity, negative = inhibition” value was -14%. For `O=C(CCCN1CCC(O)(c2ccc(Br)cc2)CC1)c1ccc(F)cc1`, the Potency was 5.62 µM (active). With `CC(C)COC(=O)c1ccc(N)cc1` the “activity, negative = inhibition” value was 3.36%. With `CN(C)C(=S)SC(=S)N(C)C` the Potency was 11.2 µM (active). In the case of `CC(C)NC[C@@H](O)COc1cccc2ccccc12`, the “activity, negative = inhibition” value is reported as -10.8%. With `C[C@@H]1C(=O)NC2=Nc3cccc(Cl)c3CN21` the “activity, negative = inhibition” value was -6.92%. In the case of `CCCCC(CC)CN=C(N)NC(N)=NCCCCCCN=C(N)NC(N)=NCC(CC)CCCC` (configuration not stated), the Potency is reported as 1.58 µM (active). For `O=C(Nc1ccc(Oc2ccc(Cl)cc2)c(Cl)c1)c1cc(I)cc(I)c1O`, the “activity, negative = inhibition” value was -13.6%. For `CO/N=C1\CN(c2nc3c(cc2F)c(=O)c(C(=O)O)cn3C2CC2)CC1CN` (configuration not stated), the Potency was 10 µM (active). For `CNCCC=C1c2ccccc2CCc2ccccc21`, the “activity, negative = inhibition” value was -11.9%. In the case of `CN(C)CC/C=C1\c2ccccc2Sc2ccc(Cl)cc21`, the “activity, negative = inhibition” value is reported as -25%. In the case of `Oc1ccc(O)cc1`, the Potency is reported as 8.91 µM (active).
